Assay outcomes deposited in PubChem by several laboratories.
Sampled rows, rich in hits. Any-hit rate of the full collection: about 28%.
CYP2C19 act – activators of human cytochrome P450 2C19; P33261; recombinant CYP2C19, luciferin-H EGE luminescence; hits give high values; 0 = fully inhibited enzyme, 1 = untreated enzyme; activation factor at 5 µM; 96,000 tested, under 10 active;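 active means activation factor of at least 2 at 5 µM in the primary screen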;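 further: 0 = wells with 2.5 mM tranylcypromine and 1 = vehicle-only wells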
CYP2C9 activ – increases human cytochrome P450 2C9 activity; activation factor at 5 µM; actives 1.4% (n = 96,000); recombinant CYP2C9, luciferin-H conversion, luminescence; hits give high values; factor 1 = untreated enzyme, 0 = blocked;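 active means activation factor of 2 or more for CYP2C9 at a 5 µM dose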;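 further: 0 = sulfaphenazole-blocked wells and 1 = vehicle-only wells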
CYP2C19 inhib – inhibitors of human CYP2C19; P33261; inhibition, % at 5 µM; CYP2C19 Supersomes, luciferin-H EGE luminescence, 30 min; AID 778; actives 21% (n = 96,000);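 active means CYP2C19 inhibition above a set limit at 5 µM in the primary screen, cut at about 50% in these data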;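 further: plate controls were negative control wells for no effect and 2.5 mM tranylcypromine positive control for full effect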
Plk1 PBD FP – blocks phosphopeptide binding to human Plk1 polo box domain. P53350. Plk1 PBD phosphopeptide binding, fluorescence polarization. inhibition, %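 (tested at about 20 µM)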. actives 0.13% (n = 97,000); in the data active means inhibition above about 34%, passing the limit was not always enough
Target sequence (P53350 whole entry, looked up, the tested form may be a part): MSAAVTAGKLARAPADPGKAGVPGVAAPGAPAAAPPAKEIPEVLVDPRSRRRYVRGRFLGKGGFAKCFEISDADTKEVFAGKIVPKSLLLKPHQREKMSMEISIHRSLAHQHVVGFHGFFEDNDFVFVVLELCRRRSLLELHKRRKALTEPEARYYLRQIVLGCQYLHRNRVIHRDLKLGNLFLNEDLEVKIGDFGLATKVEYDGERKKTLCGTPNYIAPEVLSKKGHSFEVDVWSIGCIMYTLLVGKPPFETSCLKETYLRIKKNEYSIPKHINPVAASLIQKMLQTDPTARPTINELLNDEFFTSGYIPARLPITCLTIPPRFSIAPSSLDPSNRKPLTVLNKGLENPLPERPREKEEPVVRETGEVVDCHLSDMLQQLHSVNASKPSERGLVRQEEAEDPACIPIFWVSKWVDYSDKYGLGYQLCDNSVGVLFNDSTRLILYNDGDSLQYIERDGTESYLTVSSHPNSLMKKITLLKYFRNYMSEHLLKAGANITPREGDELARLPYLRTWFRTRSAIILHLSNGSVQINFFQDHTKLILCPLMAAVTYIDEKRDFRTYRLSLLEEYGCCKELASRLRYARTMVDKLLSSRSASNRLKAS
CYP2C9 inh – inhibitors of human CYP2C9; P11712; CYP2C9 Supersomes, luciferin-H conversion, luminescence; inhibition, % at 5 µM; actives 20% (n = 96,000); AID 777;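 active means blocking of liver enzyme CYP2C9 beyond about 50% at 5 µM, limit read from the data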
PLK1 kinase inh – blocks human PLK1 kinase activity | AID 619 | actives 0.53% (n = 97,000) | recombinant PLK1 kinase, TR-FRET peptide phosphorylation | inhibition, % at 10 µM;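 active means inhibition of 50% or more in the single-concentration screen; inactive means inhibition below 50%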;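 further: 0% = DMSO max control and 100% = H-89 dihydrochloride min control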
The depositor's hits bear a star; · = no result given.

SMILES | CYP2C19 act | CYP2C9 activ | CYP2C19 inhib | Plk1 PBD FP | CYP2C9 inh | PLK1 kinase inh
COc1cccc(C(=O)N(Cc2nc(-c3ccc(C)cc3)no2)C(C)C)c1 | 0.9 | 0.6 | 11.6 | 6.1 | 40.7 | -10.9
Cn1c(CC2C(=O)Nc3ccc(Br)cc32)nc2ccccc2c1=O (stereo not given) | 0.5 | 0.2 | 45.1 | -8.4 | 81.9* | -4.1
CC1(C)CC(=O)c2c(-c3cccs3)n[nH]c2C1 | 0.2 | 0.5 | 79.0* | -10.5 | 51.7* | -3.5
Cc1cccc(N2CCN(C(=O)c3ccc(N4CCCC4=O)cc3)CC2)c1C | 0.5 | 0.3 | 52.2* | -20.9 | 70.1* | 3.8
CCOC(=O)C1CCN(Cc2ccc(F)cc2F)CC1 | 0.6 | 0.8 | 37.0 | 17.7 | 22.0 | -2.5
O=C(O)COc1ccc(Oc2ccccc2)cc1 | 1.1 | 0.8 | -7.7 | 19.9 | 15.8 | -7.1
O=C(NCc1cccnc1)c1ccc2c(c1)OCO2 | 0.9 | 1.1 | 5.1 | -14.8 | -9.4 | -9.8
COC(=O)c1ccc2c(c1O)C(=O)c1ccccc1C2=O | 0.4 | 0.6 | 59.5* | -6.3 | 40.6 | -0.5
CCc1ccc2[nH]c(=O)c(C(c3nnnn3CCOC)N3CCN(c4ccccc4F)CC3)cc2c1 (stereo not given) | 0.5 | 0.8 | 53.8* | -5.5 | 17.3 | 0.3
CC(=O)O/N=C/c1c(N2CCOCC2)n(C)c2ccccc12 | 0.7 | 0.7 | 33.1 | 0.6 | 27.2 | 0.1
CCCC(=O)Nc1c(C)n[nH]c1C | 0.8 | 0.4 | 23.3 | 5.7 | 62.1* | -21.5
CC1CCCN(CC(=O)Nc2ccc(S(=O)(=O)NC3CCCCC3)cc2)C1 (stereo not given) | 0.2 | 0.5 | 78.3* | 7.0 | 52.1* | -12.6
CCCSc1nc2c(=O)[nH][nH]c(=O)c2n1Cc1ccccc1 | · | · | · | -6.0 | · | -13.2
Cc1cc2nnc(SCCCCN3C(=O)c4ccccc4C3=O)n2c2ccccc12 | 0.5 | 2.9* | 45.1 | -4.8 | -193.9 | -8.3
Cc1cc(C)nc(NS(=O)(=O)c2ccc(-n3cccc3)cc2)n1 | 0.7 | 0.9 | 33.9 | -17.8 | 14.9 | -12.1
CCC1CCCCN1CCNC(=O)CNS(=O)(=O)c1ccc2nc(C)sc2c1 (stereo not given) | 0.9 | 0.9 | 6.7 | -1.5 | 8.3 | -11.5
CCOc1ccc(N2C(=O)CC(N3CC(C)OC(C)C3)C2=O)cc1 (stereo not given) | 1.2 | 1 | -15.7 | · | -4.6 | ·
CCCC(=Nc1ccc(N)cc1)C1=C(O)C(C(=O)OC)C(C)(C)CC1=O (stereo not given) | 0.7 | 0.6 | 31.4 | 8.5 | 40.6 | -22.3
CCOc1ccc(N/C(C)=C/C(=O)c2ccc(C)o2)cc1 | 0.5 | 0.8 | 52.0* | 1.3 | 20.6 | -16.4
O=C(Nc1sc2c(c1-c1nc3ccccc3[nH]1)CCCC2)C1CCCC1 | 1.1 | 0.9 | -10.5 | -4.6 | 13.3 | -21.9
Cc1cc(C(=O)CN2C(=O)c3ccccc3C2=O)c(C)n1Cc1cccs1 | · | · | · | -14.4 | · | -5.2
COC(=O)c1ccccc1NC(=S)NC(=O)c1ccccc1C | 0.5 | 0.7 | 51.2* | 13.0 | 26.7 | -12.3
O=C(Cn1c(C(F)(F)F)nc2ccccc21)Nc1ccccc1N1CCOCC1 | 0.6 | 0.2 | 37.5 | 12.4 | 82.4* | -10.6
COc1ccc(OCC(=O)Nc2cccc(-c3nc4ccccc4o3)c2)cc1 | 0.6 | 0.7 | 38.1 | -5.3 | 34.2 | -13.5
COC(Cc1nnc(SC)n1-c1ccccc1)OC | 0.9 | 1 | 9.0 | -1.2 | 3.8 | -10.9
Cc1cc(-c2c(C)[nH]n(-c3ccc(Cl)cc3)c2=O)n(-c2ccc(Cl)cc2)n1 | 0.9 | 0.4 | 8.2 | -32.2 | 60.2* | -11.3
Cc1cc(Cl)ccc1OCC(=O)Nn1c(C)ccc1C | 0.1 | 0.6 | 93.9* | 22.6 | 40.7 | -8.5
Cc1cccnc1Nc1nc(-c2ccc(O)cc2)cs1 | 0.1 | 0.4 | 88.1* | -15.2 | 63.1* | -1.0
c1cncc(-c2nc(Oc3ccc(-c4nnco4)cc3)c3c4c(sc3n2)CCCC4)c1 | 0.1 | 0 | 93.2* | · | 97.5* | ·
CN(C)S(=O)(=O)c1ccc(N2CCCC2)c(C(=O)Nc2ccc(N3CCOCC3)cc2)c1 | 0.8 | 0.6 | 22.1 | -16.3 | 39.5 | -11.0
